# Screening results deposited in PubChem BioAssay by Broad Institute.
# The list is not random: actives were taken first. Their share in the collection is about 0.86%.
# A1 inhib: blocks A1 activity. caspase activation, % (test concentration not listed). 0.51% of 21,000 active. MEF A1-2A-BIM cells, caspase-Glo luminescence, 3 h; percent of clofoctol signal, DMSO as zero;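 active = most replicate scores above 10, or exactly half above 10 with mean activity above 10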;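 also: effector caspase 3 and 7 activity cleaving a DEVD luciferin substrate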
# BJeLR viability: lowers viability of BJeLR cells; BJeLR fibroblasts viability, CellTiterGlo ATP luminescence, 48 h; HRASV12, hTERT and SV40 LT/ST transformed; viability loss activity score, % (no concentration beside the values); 0.64% of 30,000 active; in the data active = viability loss activity score above about 50%;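 also: higher score means fewer live cells and less ATP luminescence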
# * marks the source's active call; other numbers are inactive results; nt = no result shown.
SMILES,A1 inhib,BJeLR viability
Cc1[nH]c2ccccc2c1Sc1ccccc1,10.5*,1.0
CCOC(=O)c1cc(CC)sc1NC(=S)Nc1ccccc1C(F)(F)F,1.7,0.7
CCCCc1ccc2nc(NC(=O)OC)[nH]c2c1,-2.5,66.5*
COc1cnc(NS(=O)(=O)c2ccc(N)cc2)nc1,0.5,5.0
O=c1cc(N2CCOCC2)oc2c(-c3ccccc3)cccc12,11.3*,5.0
COc1ccc(NC(=O)Nc2cccc3c2O[C@H](CN(C)C(=O)Nc2cccc4ccccc24)[C@@H](C)CN([C@H](C)CO)C3=O)cc1,nt,-1.3
COc1cccc(NC(=O)COc2ccccc2OC)c1,-2.8,7.1
COc1cc2c(cc1OC)C(C)N(S(=O)(=O)c1ccc3[nH]c(=O)ccc3c1)CC2 (stereo not given),-0.1,-0.3
O=c1cc(N2CCOCC2)oc2c1ccc1ccccc12,2.3,3.6
Cc1cc(C)c(C#N)c(SCc2ccccc2)n1,0.3,-9.9
CCc1cc(C)cc(OCCn2cc(C=C3C(=O)NC(=O)NC3=O)c3ccccc32)c1,39.4*,0.7
CCCCNc1c(C(=O)OCC)c(C)nc2c1cnn2CC,-0.7,79.9*
CCC(=O)NCC[C@@H]1CCc2ccc3c(c21)CCO3,0.7,-1.4
CCN1CN=C(Nc2nc(C)c3cc(C)ccc3n2)NC1,nt,9.7
CC1OC(OC2C(C(=O)O)OC(O[C@H]3CC[C@@]4(C)C(CC[C@]5(C)C4CC=C4C6CC(C)(C)CC[C@]6(C(=O)OC6OC(CO)C(O)C(O)C6O)CC[C@]45C)C3(C)C)C(O)C2O)C(OC2OCC(O)C(O)C2O)C(O)C1O (stereo not given in full),0.0,-1.9
CCCC(=O)N1CCc2cc(OC)c(OC)cc2C1COc1ccc(OC)cc1 (stereo not given),-0.1,2.9
CCOC(=O)c1ccc(/C=N/O)[n+](Cc2ccccc2)c1,-0.4,-5.2
CO[C@@H]1CC(OC2CCC3(C)C(CCC45CCC(C6=CC(=O)OC6)C(C)(CCC43)C5=O)C2)O[C@H](C)[C@@H]1O[C@@H]1O[C@H](CO[C@@H]2O[C@H](CO)[C@@H](O)[C@H](O)[C@H]2O)[C@@H](O)[C@H](O)[C@H]1O (stereo not given in full),-0.1,91.7*
C=C1C(=O)O[C@H]2C1[C@H](OC(=O)/C(C)=C/CO)C/C(C)=C\CC[C@@]1(CO)OC21 (stereo not given in full),-0.1,2.1
C[C@@H]1CN([C@@H](C)CO)C(=O)c2cccc(NC(=O)c3nc4ccccc4s3)c2O[C@@H]1CN(C)S(=O)(=O)c1cn(C)cn1,nt,2.2
CCc1ccc(C2=NNC(=O)CC2)cc1,-2.4,4.3
C[C@@H]1CN([C@@H](C)CO)C(=O)c2cc(NC(=O)Cn3cnnn3)ccc2O[C@H]1CN(C)S(=O)(=O)c1cccs1,0.5,0.3
C[C@H]1CC[C@@H]2[C@@H](C(=O)c3c(O)c([C@]4(O)CC[C@@H](O)[C@H]5O[C@H]54)c[nH]c3=O)[C@@H](C)C=C[C@H]2C1,3.2,53.8*
C[C@@H]1CC[C@]2(C(=O)O)CC[C@]3(C)C(=CCC4[C@@]5(C)CC[C@@H](O)[C@](C)(C(=O)O)C5CC[C@]43C)C2[C@H]1C (stereo not given in full),0.1,nt
CC(C)C[C@@H](NC(=O)OCC1c2ccccc2-c2ccccc21)C(=O)O,0.0,5.9
SMILES,A1 inhib,BJeLR viability
O=C(/C=C/Oc1ccc(Cl)cc1)c1ccc(Br)cc1,11.2*,8.1
COC(=O)c1ccc(/C=C2/Oc3ccccc3N(Cc3ccccc3F)C2=O)cc1,-1.0,2.5
CC1CC(=O)[C@]2(C)CC[C@]3(C)C(C(=O)C(O)C4[C@@]5(C)CC[C@H](O)C(C)(C(=O)O)C5CC[C@]43C)C2C1C (stereo not given in full),3.0,105.7*
COc1cc(OCc2ccccc2)ccc1CN1CCC(C(=O)c2ccc(F)cc2)CC1,-1.2,9.0
COc1ccc(S(=O)(=O)Nc2cccc3c2O[C@@H](CN(C)S(=O)(=O)c2ccccc2)[C@H](C)CN([C@H](C)CO)C3=O)cc1,nt,0.2
Cc1ccc(S(=O)(=O)N(C)C[C@H]2Oc3ccc(NC(=O)CCCCCC(=O)Nc4ccccc4N)cc3C(=O)N([C@@H](C)CO)C[C@H]2C)cc1,nt,-2.3
CC(=O)O[C@H]1C(=O)[C@@]2(C)C([C@H](OC(=O)c3ccccc3)[C@]3(O)C[C@H](OC(=O)[C@H](O)[C@@H](NC(=O)c4ccccc4)c4ccccc4)C(C)=C1C3(C)C)[C@]1(OC(C)=O)CO[C@@H]1C[C@@H]2O (stereo not given in full),2.2,50.2*
CCOC(=O)c1cc(-c2ccccc2)sc1NC(=O)CCN1CCN(CC)CC1,11.6*,50.7*
COc1ccc2[nH]c3c(=O)n(Cc4ccc(C(=O)NCCc5ccc(C)cc5)cc4)c(=S)[nH]c3c2c1,111.9*,3.9
CCNc1cc(N)[n+](CC)c2n[nH]c(N)c12,0.6,-7.5
C/C=C(/C)C(=O)O[C@H]1CC(C)(C)C[C@H]2C3=CCC4[C@@]5(C)CC[C@H](O[C@@H]6O[C@H](C(=O)O)[C@@H](O[C@@H]7O[C@H](CO)[C@H](O)[C@H](O)[C@H]7O[C@@H]7O[C@H](CO)[C@@H](O)[C@H](O)[C@H]7O)[C@H](O)[C@H]6O[C@@H]6O[C@@H](C)[C@H](O)[C@@H](O)[C@H]6O)C(C)(C)C5CC[C@@]4(C)[C@]3(C)C[C@@H](O)[C@@]12CO (stereo not given in full),-4.1,127.1*
